Test results published in PubChem BioAssay AID1782 (National Center for Advancing Translational Sciences (NCATS), 2009).
Results filed as inconclusive are left out. Activity calls are given as the source filed them. Calls come from the whole dose curve; as a rule, active = well fitted curve in the direction sought with a large enough effect; inconclusive = small, poorly fitted or top-dose-only effect, or another doubt; inactive = no such curve, though single readings can be large or run the other way.

molecular target: Pyruvate kinase PKLR (Homo sapiens) (UniProt P30613); assay: Confirmation Concentration-Response Assay for Activators of Human Reticulocyte Pyruvate Kinase; details: purified hPK-R, Kinase-Glo ATP luminescence, 1 h; series mostly up to 57.5 µM; activity change, positive = activation: at the top concentration
Text: Confirmatory assay NIH Chemical Genomics Center [NCGC] Wael M. Rabeh, Lyudmila Nedyalkova and Hee-Wan Park [Structural Genomics Consortium, 100 College St. Toronto, Ontario, Canada] NCGC Assay Overview: Human pyruvate kinase reticulocyte (hPK-R) enzyme was supplied as a highly purified (>95% pure) preparation from Structural Genomics Consortium in Toronto (Ontario, Canada) and assayed for its ability to generate ATP from ADP using phosphoenolpyruvate (PEP) as a substrate. ATP generation was detected in a coupled reaction by luciferase-mediated luminescence, an ATP-dependent process. Pyruvate kinase substrates, PEP and ADP, were present in the assay at Km and approximately 10-fold below Km respectively. The enzyme was assayed at an intermediate level of activity to screen for both inhibitors and activators.
NCGC Assay Protocol Summary for R-isoform Three uL of substrate mix (at r.t.) in assay buffer (50 mM Imidazole pH7.2, 50 mM KCl, 7 mM MgCl2, 0.01% Tween 20, 0.05% BSA) was dispensed into white solid bottom 1,536 well microtiter plates so that the final concentrations of substrates in the assay were 0.1 mM ADP and 0.5 mM PEP. 23 nL of compound were delivered by a pin tool and 1 uL of enzyme mix (final concentration of 0.1 nM) in assay buffer (4 degree Celsius) was added. Plates were incubated at room temperature for 1 hour. Two uL of detection mix (Kinase-Glo, Promega; at 4 degree Celsius protected from light) was added and luminescence read by a ViewLux (Perkin Elmer) at 1 second exposure/plate. Data were normalized to the uninhibited (row 31). Additionally, a no enzyme and 5-fold enzyme control was dispensed in row 32, split equally between the two conditions.

Pyruvate kinase PKLR (Homo sapiens), sequence (P30613 whole entry, looked up): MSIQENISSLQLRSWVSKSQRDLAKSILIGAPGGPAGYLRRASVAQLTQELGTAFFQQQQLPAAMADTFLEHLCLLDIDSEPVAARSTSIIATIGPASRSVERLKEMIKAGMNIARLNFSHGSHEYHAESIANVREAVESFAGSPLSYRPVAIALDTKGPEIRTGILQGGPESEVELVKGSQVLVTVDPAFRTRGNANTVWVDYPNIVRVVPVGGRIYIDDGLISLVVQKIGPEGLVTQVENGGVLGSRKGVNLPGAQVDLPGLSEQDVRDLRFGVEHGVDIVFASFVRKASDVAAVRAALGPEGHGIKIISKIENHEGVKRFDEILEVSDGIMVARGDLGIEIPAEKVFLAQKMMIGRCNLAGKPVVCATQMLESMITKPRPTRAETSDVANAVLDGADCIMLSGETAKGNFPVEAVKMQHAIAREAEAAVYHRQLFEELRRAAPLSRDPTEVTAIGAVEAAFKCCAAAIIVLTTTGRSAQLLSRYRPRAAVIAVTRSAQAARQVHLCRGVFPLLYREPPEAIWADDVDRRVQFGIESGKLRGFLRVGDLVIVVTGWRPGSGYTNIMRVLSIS

Activity change, positive = activation, inactive:
Cc1cc2c(s1)c1cnn(Cc3cccc(F)c3F)c(=O)c1n2C -17%
Cn1c2cc(C=O)sc2c2cnn(Cc3ccccc3F)c(=O)c21 -8.47%
Cc1cc2c(s1)c1cnn(Cc3c(F)cccc3F)c(=O)c1n2C -1.31%
Cn1c2ccsc2c2ncn(Cc3ccccc3F)c(=O)c21 1.87%
Cc1cc2c(s1)c1cnn(Cc3ccccc3)c(=O)c1n2C 0.949%
Cc1cc2c(s1)c1cnn(Cc3ccc(S(C)(=O)=O)cc3)c(=O)c1n2C -3.65%
Cc1cc2c(s1)c1cnn(Cc3c(F)cccc3Cl)c(=O)c1n2C 1.3%
CC(C)c1cc2c(s1)c1cnn(Cc3ccccc3F)c(=O)c1n2C -6.48%
Cc1cc2c(s1)c1cnn(Cc3ccc(Cl)cc3)c(=O)c1n2C 4.3%
CC(=O)c1cc2c(s1)c1cnn(Cc3ccccc3F)c(=O)c1n2C 3.32%
Cc1cc2c(s1)c1cnn(Cc3ccc(F)c(F)c3F)c(=O)c1n2C -17.7%
Cc1cc2c(s1)c1cnn(-c3ccccc3)c(=O)c1n2C 2.99%
Cn1c2cc(S(C)=O)sc2c2cnn(Cc3ccccc3F)c(=O)c21 (stereo not drawn) -8.85%
Cc1cc2c(s1)c1cnn(Cc3cccc(Cn4ncc5c6sc(C)cc6n(C)c5c4=O)c3F)c(=O)c1n2C -2.51%
O=S(=O)(c1ccc2c(c1)OCCCO2)N1CCN(S(=O)(=O)c2c(F)cccc2F)CC1 5.67%
Cc1cc2c(s1)c1cnn(Cc3cc(C(F)(F)F)cc(Cl)c3F)c(=O)c1n2C -0.735%
O=C(CN1C(=O)N/C(=C\c2cccn2-c2cccc(C(=O)O)c2)C1=O)Nc1ccccc1F -17.4%
O=C(c1ccc2c(c1)OCCO2)N1CCN(S(=O)(=O)c2c(F)cccc2F)CC1 -13.7%
CC(=O)Nc1cc2c(s1)c1cnn(Cc3ccccc3F)c(=O)c1n2C 2.97%
Cc1cc2c(s1)c1cnn(Cc3cccc(F)c3)c(=O)c1n2C -2.76%
O=S(=O)(NCCCCCNS(=O)(=O)c1c(F)cccc1F)c1ccc2c(c1)OCCO2 7.54%
Cn1c2ccsc2c2cnn(Cc3ccccc3F)c(=O)c21 -11%

Potency, inactive:
COc1ccc(S(=O)(=O)N2CCN(S(=O)(=O)c3ccc(OC)cc3)CC2)cc1
